Fh CTSL1 inh = Fasciola hepatica cathepsin L1 inhibitors, primary screen, counter-screen for PFM18AAP inhibitor project, biochemical, QFRET, fluorogenic peptide substrate; recombinant F. hepatica cathepsin L1, Z-Leu-Arg-MCA fluorescence; inhibition, % at 5.96 µM; hit rate 0.49% among 300,000;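 active = inhibition above the mean of all tested compounds plus 3 SD, set per screening campaign, cut at about 17% in these data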;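 note: 0% = plate median of test compound wells and 100% = 1 µM Z-Phe-Ala-diazomethylketone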
NALP1 inh = NALP1 inflammasome inhibitors in reconstituted yeast, colorimetric, S. cerevisiae, triplicate retest; inhibition, % at 10 µM; hit rate 0.61% among 280,000; S. cerevisiae NALP1/ASC/caspase-1 growth, X-gal OD620, 72 h; AID 2071, 2009; in the data active = inhibition mostly above about 24%, no sharp cut-off; inactive = mostly below about 32%
HGIII-sPLA2 inh = human group III sPLA2 inhibitors, primary screen, biochemical, QFRET, BODIPY PC-A2 liposome substrate | QFRET BODIPY PC-A2 liposome hydrolysis, fluorescence | Group 3 secretory phospholipase A2 (Homo sapiens), Q9NZ20 | hit rate 0.56% among 370,000 | inhibition, % at 12.2 µM;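 active = inhibition above mean plus 3 SD of compounds lying within the high and low control bounds, cut at about 19% in these data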;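 note: 0% = median of test compound wells and 100% = no enzyme DMSO wells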
A3A deaminase = APOBEC3A ssDNA deaminase inhibitors, primary screen, selectivity assay for APOBEC3G inhibitor project, biochemical, FAM/TAMRA oligo cleavage fluorescence | inhibition, % at 20 µM | recombinant A3A, FAM/TAMRA ssDNA deamination fluorescence | hit rate 0.41% among 330,000 | DNA dC->dU-editing enzyme APOBEC-3A (Homo sapiens), P31941 | AID 493011, 2011;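 active = at least 40% inhibition at 20 µM here, with at most 30% in a related deaminase screen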;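 note: plate controls were A3A with DMSO for no effect and wells lacking A3A enzyme for full effect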
Target sequence (P31941 whole entry, looked up): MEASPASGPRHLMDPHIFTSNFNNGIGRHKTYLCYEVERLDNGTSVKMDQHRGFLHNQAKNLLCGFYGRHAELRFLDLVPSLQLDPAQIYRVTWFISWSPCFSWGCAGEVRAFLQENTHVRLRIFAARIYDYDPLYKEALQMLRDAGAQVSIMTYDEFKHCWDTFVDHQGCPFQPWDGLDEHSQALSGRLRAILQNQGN
A3G deaminase = APOBEC3G DNA deaminase inhibitors, primary screen, biochemical, fluorescence, single-stranded DNA substrate, uHTS; recombinant A3G, ssDNA deamination FAM/TAMRA fluorescence; AID 493012, 2011; inhibition, % at 20 µM; DNA dC->dU-editing enzyme APOBEC-3G (Homo sapiens), Q9HC16; hit rate 0.28% among 330,000;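 active = inhibition of at least 40% at 20 µM, with no more than 30% in the related APOBEC3A deaminase screen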;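 note: plate controls were DMSO wells with A3G for no effect and wells lacking A3G enzyme for full effect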
Target sequence (Q9HC16 whole entry, looked up): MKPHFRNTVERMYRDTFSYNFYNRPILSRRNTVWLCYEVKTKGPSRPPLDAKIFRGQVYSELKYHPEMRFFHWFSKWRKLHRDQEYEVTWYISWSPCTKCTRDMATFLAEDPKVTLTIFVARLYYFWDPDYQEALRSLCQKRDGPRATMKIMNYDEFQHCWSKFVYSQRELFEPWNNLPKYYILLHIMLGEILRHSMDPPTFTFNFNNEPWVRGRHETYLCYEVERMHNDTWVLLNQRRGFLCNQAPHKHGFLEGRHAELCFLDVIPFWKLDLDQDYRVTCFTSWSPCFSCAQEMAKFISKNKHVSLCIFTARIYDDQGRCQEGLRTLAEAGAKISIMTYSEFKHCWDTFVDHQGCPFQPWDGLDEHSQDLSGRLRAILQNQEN
APOBEC3A confirm = APOBEC3A deaminase inhibitors, retest, confirmation, selectivity assay for APOBEC3G inhibitor project, biochemical, single concentration, fluorescence readout; shares compounds with A3A deaminase; recombinant A3A, ssDNA deaminase UDG fluorescence assay; inhibition, % at 20 µM; hit rate 63% among 1,400; AID 493151, 2011;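 active = inhibition reaching a set limit, 80% of the first screen's cutoff, at 20 µM in any replicate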;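 note: plate controls were DMSO wells with A3A for no effect and wells lacking A3A enzyme for full effect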
UDG A3A counter = E. coli UDG inhibitors, confirmation, counter-screen for APOBEC3A inhibitor project, biochemical, single concentration, fluorescence, FAM/TAMRA oligo; 1,000 tested, under 10 active; shares compounds with A3A deaminase; inhibition, % at 20 µM; UDG counterscreen, FAM/TAMRA uracil oligo fluorescence; call rule not given here
* marks the source's active call; other numbers are inactive results; / = no result given; ! = a repeat was not active. Only some compounds are listed: those with a hit (about 2% of all), similar ones and a draw of the others.

SMILES | Fh CTSL1 inh | NALP1 inh | HGIII-sPLA2 inh | A3A deaminase | A3G deaminase | APOBEC3A confirm | others
CCN(CC)P(=O)(c1n(CC)cc[n+]1CC)N(CC)CC | 1 | 14 | 3 | 86* | 28 | 73* | UDG A3A counter=-2
COc1cc2c(cc1O)[C@@H]1Cc3ccc(OC)c(O)c3CN1CC2 | 65* | / | 5 | 3 | -2 | /
CC(=O)NCC1=C(c2ccc(S(C)(=O)=O)cc2)C[C@@H]2CC[C@H]1N2CCOc1ccccc1 | / | / | 2 | / | / | /
O=c1c2cc(Br)ccc2[nH]c(=S)n1-c1ccccc1 | -1 | -4 | 6 | -1 | -10 | /
Fc1ccc(C(OCCN2CCCC2)c2ccc(F)cc2)cc1 | -2 | 21 | -15 | -2 | -5 | /
CNC(=O)Oc1cccc(-c2cn3cc(OC(=O)NC)ccc3n2)c1 | 0 | 18 | -17 | / | / | /
CCCC(CCC)C(=O)OC[N+](C)(C)CCOC(=O)C(O)(c1ccccc1)C1CCCC1 (stereo unspecified) | -2 | 28* | -4 | -2 | -2 | /
c1ccc(Cn2nnnc2C2CN=C(c3ccccc3)c3ccccc3N2)cc1 (stereo unspecified) | / | / | -3 | / | / | /
CN(C)[C@@H]1C(=O)C(C(N)=O)=C(O)[C@@]2(O)C(=O)C3=C(O)c4c(O)ccc(Cl)c4[C@@](C)(O)C3C[C@@H]12 (stereo partly specified) | / | 132* | -15 | / | / | /
O=c1c(/C=N/N2CCOCC2)c(O)n(-c2ccccc2)c(=S)n1-c1ccccc1 | 0 | 6 | -15 | -1 | -5 | /
Cc1ccccc1-n1c(/C=C/c2ccccn2)nc2ccccc2c1=O | 1 | -5 | 10 | -4 | -5 | /
c1cncc(CNC2CCCC2)c1 | -3 | 30* | 14 | -1 | -6 | /
CCCC[N+]12CCC(CC1)C(C(=O)c1cccs1)C2 (stereo unspecified) | -2 | 2 | 6 | 67* | 22 | 78* | UDG A3A counter=2
CCOP(=O)(OCC)C1(O)C(=O)Nc2ccccc21 (stereo unspecified) | -2 | 7 | -14 | 3 | -4 | /
C[C@H]1C[C@@H](C)C(=O)[C@@H]([C@H](O)CC2CC(=O)NC(=O)C2)C1 | -2 | 100* | 6 | 1 | -4 | /
CN(C)C1C(=O)C(C(N)=O)=C(O)C2(O)C(=O)C3=C(O)c4c(O)cccc4C(C)(O)C3CC12 (stereo unspecified) | -4 | 9 | / | / | / | /
Cc1ccccc1-n1c(O)c(/C=N/c2nccs2)c(=O)[nH]c1=O | 17*! | 1 | 4 | 0 | 0 | /
CCOc1ccccc1N=C1SCCCN1C | -2 | 13 | 6 | 47* | 22 | 73* | UDG A3A counter=1
CCCCn1c(O)c(C(C)=NCCN2CCOCC2)c(=O)[nH]c1=O | 0 | 11 | 0 | 0 | -5 | /
C=C(C)CSc1nnc([C@@H](N)Cc2ccccc2)o1 | -3 | 10 | 5 | -3 | -6 | /
CN(C)C(=S)SSC(=S)N(C)C | 2 | 64* | 5 | / | / | /
O=C1CN=C(c2ccc(Cl)cc2)c2oc3ccccc3c2N1 | 1 | / | 1 | 2 | 12 | /
C[N+]1(C)CCN(c2ccccc2)CC1 | 3 | 10 | 3 | 73* | 27 | 78* | UDG A3A counter=0
CC1CC(C)OP(=O)(OCCC#N)O1 (stereo unspecified) | / | / | 13 | / | / | /
CC1CCCC(C2(O)C(=O)Nc3ccccc32)C1=O (stereo unspecified) | 1 | 16 | 3 | 68* | 10 | 74* | UDG A3A counter=-2
SMILES | Fh CTSL1 inh | NALP1 inh | HGIII-sPLA2 inh | A3A deaminase | A3G deaminase | APOBEC3A confirm | others
COC(=O)C1=C(c2ccccc2)C[C@@H]2CC[C@H]1N2C(=O)NC1CCCCC1 | -1 | / | -3 | -4 | -5 | /
CC(C)(C)C(=O)c1cn(CC(=O)NCc2ccco2)c2ccccc12 | -4 | -1 | -5 | 59* | 15 | 46* | UDG A3A counter=-2
O=c1[nH]c2ccccc2n1C1CCN(C(c2ccccc2OC(F)(F)F)c2nnnn2-c2ccc3c(c2)OCCO3)CC1 (stereo unspecified) | / | / | -8 | / | / | /
Cc1ccc2c(c1)C1C[N+](C)(CC(=O)c3ccc(Cl)cc3Cl)CCC1N2C(=O)c1ccc(F)cc1 (stereo unspecified) | / | / | 19 | 79* | 13 | 79* | UDG A3A counter=-2
Cc1ccc2c(c1Cl)NC(C(=O)O)C1CC(Sc3ccccc3[N+](=O)[O-])C(Cl)C21 (stereo unspecified) | 7 | / | / | 41* | 25 | 29
O=C(CCC(=O)N1CC2C[C@@H](C1)Cn1c2cccc1=O)NCCc1ccccc1 | -4 | 20 | 15 | -3 | -9 | /
CN(C)C(=O)CSc1nnc([C@@H](N)Cc2ccccc2)o1 | 33* | 3 | 4 | 1 | -9 | /
CC(C)[C@H]1CC2C3CC=C4C[C@@H](O)CC[C@]4(C)C3CC[C@]2(C)[C@H]1O (stereo partly specified) | / | / | -12 | -4 | -5 | /
CCC(CO)(C(=O)OC1C[N+]2(C)CCC1CC2)c1ccccc1 (stereo unspecified) | -3 | 0 | 3 | 56* | 11 | 70* | UDG A3A counter=-2
CN1C(=O)NC(=O)/C(=C\c2ccc([N+](=O)[O-])o2)C1=O | -2 | -8 | / | 65* | 26 | 54*
CCCCn1c(O)c(C(CC)=NCCN2CCOCC2)c(=O)[nH]c1=O | 0 | 44* | 2 | 1 | 0 | /
CC(=O)N1c2ccccc2C(c2ccccc2)=NCC1C(=O)NC1CCCCC1 (stereo unspecified) | / | / | 5 | / | / | /
CN(C)CC1CCCCC1OC(=O)Cc1ccc(Cl)c([N+](=O)[O-])c1 (stereo unspecified) | -3 | 0 | 2 | 55* | 15 | 74* | UDG A3A counter=1
C[C@@H]1CNCCN1c1ccc(N2CC[C@H](O)C2)c(C#N)c1 | / | / | 5 | / | / | /
Cc1cc(C)cc(NC2=NCCCS2)c1 | -7 | 5 | 4 | 0 | -3 | /

Compound activity (PubChem BioAssay)
